Source: PubChem BioAssay (National Center for Advancing Translational Sciences (NCATS))
Tau ThT inhib = tau fibrillization inhibition (ThT binding). recombinant tau K18 P301L, heparin-induced fibrillization, ThT fluorescence. Potency, µM (highest dose often 57.4 µM), most hits filed as inhibitors. P10636. 2.1% of 270,000 active. AID 1460; also: nearly all actives have a fitted effect of over 55% in size
Target sequence (P10636 561-689 P618L limits assumed): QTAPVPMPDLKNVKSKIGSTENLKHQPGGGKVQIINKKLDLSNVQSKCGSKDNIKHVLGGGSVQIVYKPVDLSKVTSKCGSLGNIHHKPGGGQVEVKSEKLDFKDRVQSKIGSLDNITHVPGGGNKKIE
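K18 P301L tau (15 uM + 0.24 uM Alexa 594-tagged), heparin 20 uM, NaOAc pH 7, 6 h 37 C; ThT 30 uM, 1 h RT, ex 450/em 510 nm.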
Tau fluor counter = counter-screen for tau fibril formation inhibitors; tau K18 P301L (four-repeat tau fragment) Alexa594 fluorescence, heparin fibrillization; Potency, µM (highest dose often 57.7 µM); 0.93% of 280,000 active; also: nearly all actives have a fitted effect of over 55% in size
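Human K18 P301L tau (15 uM unlabeled plus 0.24 uM Alexa 594-labeled, final) in 100 mM sodium acetate pH 7 was mixed with compound and 20 uM heparin and incubated 6 hr at 37 C.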
VDR inhibitor = inhibitors of human vitamin D receptor; P11473; 0.93% of 400,000 active; Potency, µM, hits mostly inhibitors; VDR-SRC2-3 peptide fluorescence polarization, 2 h
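Inhibition of the VDR/SRC2-3 peptide interaction is quantified by fluorescence polarization. Compounds (23 nl, pintool) incubate with the reagents for 2 hours at ambient room temperature.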
Sfp PPTase inh = inhibitors of Bacillus subtilis Sfp phosphopantetheinyl transferase. 3.5% of 310,000 active. Potency, µM, usual class: inhibitors. Q9F4F7. Biochemical Sfp PPTase activity, qHTS;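 also: the enzyme is Sfp with the accession as filed and its product quenches rhodamine fluorescence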
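Step 1, compound plus 15 nM Sfp-PPTase, 15 min, room temperature. Step 2, add rhodamine-CoA (5 uM) and BHQ-2-YbbR (12.5 uM). Step 3, read 525/598 nm fluorescence at 0 and 30 min.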
Tau fibril FP = tau fibrillization inhibition (FP); K18 P301L tau heparin fibrillization, Alexa594 FP, 6 h; Potency, µM (highest dose often 57.7 µM), hits mostly inhibitors; 0.39% of 280,000 active; AID 1468; also: nearly all actives have a fitted effect of over 55% in size
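Human tau K18 […] P301L fragment, 15 uM unlabeled plus 0.24 uM Alexa 594-labeled tau (final), with compound and 20 uM heparin in 100 mM sodium acetate pH 7; 6 hr at 37 C, then Alexa 594 FP read.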
PLK1 PBD block = PLK1 (human) polo-box domain binding inhibition; Plk1 PBD binding of FITC phosphopeptide, fluorescence polarization; P53350; 2.8% of 360,000 active; Potency, µM, hits mostly inhibitors; also: series mostly up to about 57 µM; nearly all actives have a fitted effect of over 65% in size
USP1-UAF1 confirm = blocks human USP1/UAF1 cleavage of Ub-Rhodamine. shares compounds with VDR inhibitor. Ub-Rhodamine cleavage, fluorescence kinetic read. Potency, µM (doses to about 114 µM), actives largely listed as inhibitors. 50% of 50 active. AID 540327
VDR confirm = inhibits human vitamin D receptor, primary hit validation; 89% of 840 active; shares compounds with VDR inhibitor; VDR-coactivator inhibition assay, qHTS confirmation; Potency, µM, usual class: inhibitors
VDR FP fluor = VDR (human) coactivator binding inhibition, fluorescein polarization; shares compounds with VDR inhibitor; VDR-coactivator binding, fluorescein fluorescence polarization; Potency, µM (doses to about 57.1 µM), hits mostly inhibitors; 48% of 840 active; AID 602200
VDR bla = confirmation of human vitamin D receptor inhibitors in reporter cells; shares compounds with VDR inhibitor; VDR beta-lactamase reporter cells, FRET ratio; cells co-treated with VDR agonist LG190178; Potency, µM (titrated, usually from 46.1 µM), actives largely listed as inhibitors; 23% of 840 active; AID 602202
VDR viability = cell toxicity, VDR inhibitor hit counter-screen; shares compounds with VDR inhibitor; cytotoxicity counter-screen, cell viability, qHTS; Potency, µM (top dose mostly 48.3 µM), usual class: cytotoxic; 18% of 840 active; also: nearly all actives have a fitted effect of over 75% in size
A number is an active result; . = inactive; ? = inconclusive; / = not tested or not shown; ! = not confirmed by another sample; [ ] = another dose, or the depositor's remark. An excerpt weighted towards active compounds, which were near 6% of everything screened. Calls follow the shape of the dose curve; as a rule, active = well fitted curve in the direction sought with a large enough effect; inconclusive = small, poorly fitted or top-dose-only effect, or another doubt; inactive = no such curve, though single readings can be large; an effect the other way counts as inactive or inconclusive.

SMILES	Tau ThT inhib	Tau fluor counter	VDR inhibitor	Sfp PPTase inh	Tau fibril FP	PLK1 PBD block	VDR confirm	VDR FP fluor	VDR bla	VDR viability	others
N#Cc1c(Nc2ccccc2)s[nH]c1=O	/	?	?	20µM	16µM	.	7.5	.	.	.
O=C(NNC(=O)c1ccc(Cl)cc1Cl)c1csc(-c2cccnc2)n1	/	.	.	.	.	.	/	/	/	/
O=C1Nc2ccc(I)cc2/C1=C/c1cc(Br)c(O)c(Br)c1	3.98µM	14.1µM![quencher]	25.1µM	?	?	/	/	/	/	/	USP1-UAF1 confirm=74.4µM
CCOC(=O)Cc1csc(SCn2nnc3ccccc3c2=O)n1	.	.	.	.	.	.	/	/	/	/
N#CC1=C(N)C(C#N)(C#N)C(c2cccnc2)C2CC(c3ccccc3)CC=C12 (stereo not given)	25µM	.	25µM	.	?	27µM	?	8.9µM	?	.
O=S(=O)(/N=C(\Sc1ccccc1)c1ccccc1)c1ccc(Cl)cc1	?	.	79µM	35µM	?	2.4µM	12	?	.	?
OC[C@@H]1CN(Cc2cccs2)C[C@H](n2cnc3c(NCc4ccco4)ncnc32)O1	/	/	/	/	/	.	/	/	/	/
O=S(=O)(CS(=O)(=O)c1ccccc1)c1ccccc1	/	/	.	/	/	.	/	/	/	/
CCCC(=O)Nc1sc(-c2ccccc2)c(-c2ccccc2)c1C(=O)O	/	/	.	/	/	.	/	/	/	/
Cc1ccc(C2=NNC(=O)C(c3ccc(Cl)cc3)C2)cc1 (stereo not given)	.	.	.	.	.	.	/	/	/	/
CC(C)(C)C(=O)Nc1cccc(C(=O)OCc2cc(=O)n3nc(C4CC4)sc3n2)c1	.	.	.	/	.	/	/	/	/	/
NC(=S)N/N=C/c1coc2ccc(F)cc2c1=O	/	.	.	.	.	.	/	/	/	/
CS(=O)(=O)c1ncc(Cl)c(C(=O)Nc2ccc(OC(F)F)cc2)n1	/	/	10µM	?	/	23.8µM	8.44	8.91µM	?	13µM
CC(=O)Nc1ccc(-c2csc(Nc3ccc(S(N)(=O)=O)cc3)n2)cc1	?	.	.	.	.	.	/	/	/	/
CSc1ccc(/C=C/C(=O)c2c(O)cc(C)oc2=O)cc1	/	/	?	.	/	.	5.3	.	?	?
C=CCN1CCN(C(c2ccc(Cl)cc2)c2nnnn2CCc2ccc(OC)c(OC)c2)CC1 (stereo not given)	.	.	.	.	.	.	/	/	/	/
COc1ccc2c(c1)Cc1sc(NC(=O)c3cccc(C)c3)nc1-2	12.6µM	15.8µM[quencher]	20µM	/	.	/	7.08	7.08µM	?	?
COC1=C(OC)C(=O)c2ccccc2C1=O	13µM	.	35µM	/	?	/	/	/	/	/	USP1-UAF1 confirm=30µM
COC(=O)C1=C(C)N(Cc2ccco2)C(=O)/C1=C\c1ccc([N+](=O)[O-])cc1	13µM	?	22µM	20µM	?	.	?	.	.	?
CCCOc1ccc(/C=C2/C(=O)ON=C2C)cc1OCC	/	/	?	?	/	1.68µM	12.6	7.08µM	?	.
CC(=O)Nc1c(C(=O)Nc2ccc3c(c2)OCO3)oc2ccccc12	/	/	.	.	/	.	/	/	/	/
Cc1cc(C)c(S(=O)(=O)NCC(c2ccc(N(C)C)cc2)N2CCOCC2)c(C)c1 (stereo not given)	?	?	.	/	.	/	/	/	/	/
